# From PubChem BioAssay (NCATS)
# Records with an inconclusive call do not appear. A number with no mark means an inactive call. Activity calls are given as the source filed them. The call rests on the fitted dose curve; in most records, active means well fitted inhibition curve with a large enough effect; inconclusive means small, poorly fitted or top-dose-only effect; inactive means flat fitted curve, though single readings scatter.
# Assay: BET inhibitor-based combinations targeting novel dependencies in MECOM-rearranged (r) AML: AML-194 cell line (AID 2202237; further: nearly all actives have a fitted effect of over 40% in size;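 on viability (% of control): plate controls were vehicle wells for no effect and wells without cells for full effect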)
# Details: AML-194 (MECOM-r AML) viability, CellTiter-Glo, 48 h; series mostly up to 46 µM; viability (% of control): at the top concentration
# Text: Ecotropic viral insertion site 1 (EVI1) is located on chromosome 3q26.2 as part of the MECOM (MDS and EVI1 complex) locus. Under normal hematopoiesis, EVI1 is a regulator of hematopoietic stem cell maintenance and self-renewal and EVI1 levels decrease as the cells differentiate. In approximately 5-10% of de novo acute myeloid leukemia (AML) EVI1 is aberrantly expressed, including Chromosomal inv(3)(q21;q26.2) or t(3;3)(q21;q26.2) alterations (MECOM-r) that account for about 50% of AML with EVI1 overexpression 31. AMLs with high levels of EVI1 have a poor prognosis and an overall survival time averaging between 10-14 months. EVI1 overexpression confers resistance in leukemia cells, highlighting the need to develop new targeted therapies for EVI1 overexpressing AMLs.
# Here, we performed an unbiased chemical drug screening by evaluating the single agent activity of a collection of 2,480 oncology-focused, approved and investigational drugs (NCATS Mechanism Interrogation Plates, MIPE v5.0) against a panel of seven AML cell lines. These included four MECOM-r cell-lines (AML-191, AML-194, UCSD-AML1 and HNT-34) and three non-MECOM-r AMLs (MV4-11, OCI-AML3 and SET-2). Exploiting the mechanistic redundancy built in the library, we identified target-level sensitivities in MECOM-r AML cells and relative activity as compared to other AML subtypes.
# A collection of 2480 mechanistically annotated dugs (MIPE v5.0) was used to screen four 3q26.2 rearranged AML cell lines and three non-3q26.2 rearranged AML cell lines. This library purposely exploits redundancy by including multiple inhibitors of key onco-targets, while simultaneously encompassing mechanistic diversity, targeting more than 800 distinct mechanisms of action. Briefly, cells were seeded in 5 uL of growth media using a Multidrop Combi dispenser into 1536 well white polystyrene tissue culture treated plates (Corning) at a density of 500cells/well. For each cell-line, for each of the 2480 drugs in MIPE v5.0 library, an 11-point dose curve was generated via a 1536 pin-tool. Plates were incubated for 48 hr at standard incubator conditions, covered by a stainless steel gasketed lid to prevent evaporation. Cell viability was determined by luminescence based, Cell Titer Glo assay (Promega). In detail, 3 uL of Cell Titer Glo were added to each well and plates were incubated at room temperature for 15 min with a stainless-steel lid in place. Luminescence readings were taken using a Viewlux (PerkinElmer) with a 2 s exposure time per plate. Compound dose-response curves were normalized to DMSO and empty well controls on each plate. Quantitative drug activity data from dose-response curves was determined utilizing area Under the Curve (AUC) and Z-transformed AUC (Z-AUC, a mean-centering transformation applied to each individual cell-line screened).
# Potency means the concentration at half of the fitted maximal effect.
Structure (SMILES),viability (% of control) [%],Potency
CC(C)CC(N(C)C)C1(c2ccc(Cl)cc2)CCC1 (stereo not given),88.9,–
CCN(CC)C(=O)c1ccc(C2=CC3(CCNCC3)Oc3cccc(O)c32)cc1,93.8,–
Cn1c(CCCCCCC(=O)NO)nc2cc(N(CCCl)CCCl)ccc21,–,2950 nM (active)
CN1C(=O)COc2c(C(=O)NC3CN4CCC3CC4)cc(Cl)cc21 (stereo not given),114,–
O=c1[nH]c2ccccc2n1C1CCN(Cc2ccc(-c3[nH]c4cc5ncnc5cc4nc3-c3ccccc3)cc2)CC1,–,20900 nM (active)
COc1cc(C)[nH]c(=O)c1CNC(=O)c1c(C)n([C@H](C)C2CCOCC2)c2ccccc12,118,–
Clc1ccccc1C(c1ccccc1)(c1ccccc1)n1cccn1,107,–
C#C[C@]1(O)C=C[C@H]2[C@@H]3CCC4=CC(=O)CC[C@@H]4[C@H]3CC[C@@]21CC,101,–
CCOc1ccccc1-n1c(C(C)N2CCN(C(=O)COc3ccc(Cl)cc3)CC2)nc2ccccc2c1=O (stereo not given),–,4680 nM (active)
CSCC[C@@H](NC(=O)[C@@H](Cc1ccccc1)NC(=O)CNC(=O)CNC(=O)[C@@H](N)Cc1ccc(O)cc1)C(=O)O,120,–
C[C@]12Cc3cn[nH]c3C[C@@H]1CC[C@@H]1[C@@H]2CC[C@@]2(C)[C@H]1CC[C@]2(C)O,106,–
C[C@]12CC[C@@H]3[C@@H](CCC4=CC(=O)CC[C@@H]43)[C@@H]1CC[C@@H]2OC(=O)CCc1ccccc1,102,–
CC1(N2CCC(n3c([C@@H]4CCCNC4)nc4ccccc43)CC2)CCCCCCC1,–,26300 nM (active)
O=C1C=CC[C@@H]2[C@H]3CCCN4CCC[C@@H](CN12)[C@@H]34,86,–
CC1(C)C(=O)N(c2ccc(C#N)c(C(F)(F)F)c2)C(=S)N1Cc1ccc(-c2cn[nH]n2)cc1,–,20900 nM (active)
C/C=C(/C)C(=O)O[C@H]1C(C)=C2[C@H]([C@@H]1OC(=O)CCCCCCC)[C@@](C)(OC(C)=O)C[C@H](OC(=O)CCC)[C@@]1(O)[C@H]2OC(=O)[C@@]1(C)O,–,2090 nM (active)
Cn1c(CCCC(=O)O)nc2cc(N(CCCl)CCCl)ccc21,–,20900 nM (active)
COc1ccc(C(=O)c2c(C)n(CCN3CCOCC3)c3ccccc23)cc1,–,1480 nM (active)
C[C@@H]1O[C@@H](O[C@H]2C[C@@H](O)[C@]3(CO)[C@H]4[C@H](O)C[C@]5(C)[C@@H](C6=CC(=O)OC6)CC[C@]5(O)[C@@H]4CC[C@]3(O)C2)[C@H](O)[C@H](O)[C@H]1O,–,46.8 nM (active)
COC(=O)[C@@H](N)CCCN=C(N)N[N+](=O)[O-],102,–

Structure (SMILES),viability (% of control) [%],Potency
O=P1(NCCCl)OCCCN1CCCl (stereo not given),109,–
CC(=O)c1c(O)c(C)c(O)c(Cc2c(O)c3c(c(C(=O)/C=C/c4ccccc4)c2O)OC(C)(C)C=C3)c1O,78.6,–
C#CC1(O)CCC2C3CCC4=CC(=O)CCC4(C)C3CCC21C (stereo not given),87.8,–
Cn1c(/C=C/CO)c(CO)c2c1C(=O)C=C(N1CC1)C2=O,114,–
C[C@@H]1C[C@@H]([C@H](O)CC2CC(=O)NC(=O)C2)C(=O)[C@@H](C)C1,–,833 nM (active)
C=C[C@H]1CN2CCC1C[C@@H]2[C@@H](O)c1ccnc2ccccc12 (stereo not given in full),110,–
CNCC(O)c1ccc(O)cc1 (stereo not given),105,–
O=C(O)C1=CCCN(CCOC(c2ccc(C(F)(F)F)cc2)c2ccc(C(F)(F)F)cc2)C1,92.7,–
C[C@]12CC[C@H]3[C@@H](CC[C@@]45O[C@@H]4C(O)=C(C#N)C[C@]35C)[C@@H]1CC[C@@H]2O,103,–
CC1(C)CC[C@]2(NC(=O)C(C)(F)F)CC[C@]3(C)[C@H](C(=O)C=C4[C@@]5(C)C=C(C#N)C(=O)C(C)(C)[C@@H]5CC[C@]43C)[C@@H]2C1,–,1860 nM (active)
COC(=O)[C@@]12OC[C@]34[C@H]([C@@H](O)[C@@H]1O)[C@@]1(C)CC(=O)C(O)=C(C)[C@@H]1C[C@H]3OC(=O)[C@H](OC(=O)/C=C(\C)C(C)C)[C@@H]24,–,5.9 nM (active)
O=C(O)c1nn(Cc2ccc(Cl)cc2Cl)c2ccccc12,106,–
CN1C(=O)CCS(=O)(=O)C1c1ccc(Cl)cc1 (stereo not given),102,–
Cc1[nH]ncc1-c1cc2nc([C@@H]3CC4CCN3CC4)[nH]c(=O)c2s1,–,9340 nM (active)
CN1C(=O)[C@@H](NC(=O)[C@H](CCC(F)(F)F)[C@H](CCC(F)(F)F)C(N)=O)N=C(c2ccccc2)c2ccccc21,118,–
C[C@@H](C1CC[C@@]2(O)C3=CC(=O)[C@@H]4C[C@@H](O)[C@@H](O)C[C@]4(C)[C@H]3CC[C@]12C)[C@H](O)CCC(C)(C)O (stereo not given in full),104,–
O=c1cccc2n1CC1CNC[C@H]2C1,100,–
Cn1c(COP(=O)(NCCBr)NCCBr)cnc1[N+](=O)[O-],108,–
CC(C)[C@]12O[C@H]1[C@@H]1O[C@@]13[C@@]1(C)CCC4=C(COC4=O)[C@@H]1C[C@@H]1O[C@@]13C2=O,–,332 nM (active)
O=c1[nH]c2ccc(Cl)cc2c(N[C@@H]2CN3CCC2CC3)c1-c1nc2ccccc2[nH]1,–,332 nM (active)
